Test results reported in PubChem BioAssay (NCATS).
A number with no mark means an inactive call. Inconclusive results are not listed. Calls of active or inactive are those of the source. Unless noted, calls follow the shape of the dose curve; as a rule, active = well fitted curve in either direction with a large enough effect (not every such curve was filed as active); inconclusive = small, poorly fitted or top-dose-only effect, or another doubt; inactive = flat fitted curve, though single readings scatter.

Experiments:
[1] = target: Lysosomal acid glucosylceramidase (Homo sapiens) (UniProt P04062); test: Glucocerebrosidase-p2 (AID 348; in the data active = potency below about 10 µM; also: potency is read from the fitted curve at half-maximal effect); settings: purified GBA, blue fluorogenic substrate, 40 min
Sequence of Lysosomal acid glucosylceramidase (Homo sapiens) (P04062 whole entry, looked up): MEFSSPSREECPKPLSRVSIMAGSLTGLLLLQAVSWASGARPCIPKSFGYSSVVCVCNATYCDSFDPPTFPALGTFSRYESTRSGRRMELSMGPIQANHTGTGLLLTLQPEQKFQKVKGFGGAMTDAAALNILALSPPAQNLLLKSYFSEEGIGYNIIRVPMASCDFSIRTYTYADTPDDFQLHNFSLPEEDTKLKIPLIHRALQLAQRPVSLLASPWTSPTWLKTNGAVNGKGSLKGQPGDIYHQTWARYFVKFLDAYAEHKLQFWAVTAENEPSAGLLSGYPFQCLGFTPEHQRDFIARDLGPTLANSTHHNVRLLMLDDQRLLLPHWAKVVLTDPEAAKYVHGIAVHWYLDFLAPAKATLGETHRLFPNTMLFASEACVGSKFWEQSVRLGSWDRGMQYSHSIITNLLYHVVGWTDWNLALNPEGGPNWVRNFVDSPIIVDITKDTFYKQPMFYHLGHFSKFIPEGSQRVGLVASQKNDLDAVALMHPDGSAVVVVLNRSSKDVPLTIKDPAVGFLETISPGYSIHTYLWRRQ
In short: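 Compounds titrated from 0.6 nM upwards against 0.2 nM enzyme in pH 5.9 citric acid/KH2PO4, taurocholate, tween-20; blue fluorogenic substrate 80 uM, 40 min room temperature, stopped and read Ex 365/Em 440 for AC50.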

[2] = AP1 Signaling Pathway (AID 357); settings: ME-180 AP-1-bla reporter, EGF-induced, beta-lactamase ratio, 5 h; at 7.69 µM (top of the series) unless noted;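 also: ME-180 reporter cells stimulated with EGF at its EC50 level; % is scaled to controls: 0 for no effect and ±100 for the full control effect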
In short: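 AP-1-bla ME-180 cells, Opti-MEM + 0.5% dialyzed FBS, plated overnight 37 °C. Cpd titration + EC50 EGF, 5 h 37 °C. CCF4 2.5 h RT; ex 405, em 460/530 ratio → %activity, AC50.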

[3] = Stat Signaling Pathway (AID 446); settings: ME-180 (cervical carcinoma) SIE beta-lactamase reporter, IL-6 stimulated, 5 h; at 7.69 µM (top of the series) unless noted;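 also: ME-180 cervical cancer cells given 40 pM IL-6 alongside compound; SIE-controlled beta-lactamase reporter measured as 460/530 nm FRET emission ratio; % is scaled to controls: 0 for no effect and ±100 for the full control effect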
In short: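 IL-6/STAT signaling read in ME-180 cells via an SIE beta-lactamase reporter. Stimulus was 40 pM IL-6 (its AC50) for 5 hrs, so both activation and inhibition register.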

[4] = target: Glucocorticoid receptor (Homo sapiens) (UniProt P04150); test: GR-GFP Redistribution (AID 450;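 active = compounds whose dose series gives a full or clear partial fitted curve of increased nuclear translocation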; also: potency is read from the fitted curve at half-maximal effect); settings: U2OS GR-GFP nuclear translocation, laser cytometry, 2 h
Sequence of Glucocorticoid receptor (Homo sapiens) (P04150 whole entry, looked up, the tested form may be a part): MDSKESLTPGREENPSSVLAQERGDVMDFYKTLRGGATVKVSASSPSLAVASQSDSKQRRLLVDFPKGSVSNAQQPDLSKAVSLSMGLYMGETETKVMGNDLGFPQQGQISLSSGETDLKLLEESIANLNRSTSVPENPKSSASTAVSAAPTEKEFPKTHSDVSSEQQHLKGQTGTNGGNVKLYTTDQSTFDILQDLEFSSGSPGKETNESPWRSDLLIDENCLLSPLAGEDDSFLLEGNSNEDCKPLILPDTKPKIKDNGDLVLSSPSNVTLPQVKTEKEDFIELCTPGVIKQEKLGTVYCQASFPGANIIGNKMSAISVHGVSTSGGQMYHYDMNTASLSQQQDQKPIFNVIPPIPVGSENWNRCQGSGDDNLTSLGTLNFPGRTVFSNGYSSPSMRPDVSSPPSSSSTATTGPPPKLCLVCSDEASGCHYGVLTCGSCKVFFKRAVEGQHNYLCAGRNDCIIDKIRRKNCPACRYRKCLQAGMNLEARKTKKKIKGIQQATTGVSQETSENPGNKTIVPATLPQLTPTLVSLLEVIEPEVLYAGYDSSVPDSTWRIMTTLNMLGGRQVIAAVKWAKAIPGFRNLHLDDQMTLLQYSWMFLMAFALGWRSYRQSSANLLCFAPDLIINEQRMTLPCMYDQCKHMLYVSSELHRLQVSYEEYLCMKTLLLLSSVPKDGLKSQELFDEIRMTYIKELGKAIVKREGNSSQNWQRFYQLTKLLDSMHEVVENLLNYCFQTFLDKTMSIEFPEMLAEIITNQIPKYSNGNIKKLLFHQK

[5] = target: Glucocorticoid receptor (Homo sapiens) (UniProt P04150); test: GR-EFC Redistribution (AID 451; calls by dose curve; also: potency is read from the fitted curve at half-maximal effect); settings: CHO-K1 GR-EFC translocation, beta-gal luminescence, 2 h
In short: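 CHO-K1 cells expressing nuclear EA and GR-ED fragments of b-gal; compounds titrated up to 46 uM final, 2 h at 37 C. GR nuclear translocation read as complemented b-gal luminescence after 1 h RT detection.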

[6] = target: Mitogen-activated protein kinase 10 (Mus musculus) (UniProt Q61831); test: JNK3 AlphaScreen Assay (AID 530); settings: JNK3 lysate, c-Jun phosphorylation; series mostly up to 11.4 µM;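 also: kinase came from lysate of stimulated human HepG2 cells; signal reports phosphorylation of biotinylated GST-cJun 1-79 at Ser73 with 10 µM ATP; % is scaled to controls: 0 for no effect and ±100 for the full control effect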
In short: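 qHTS format: compounds tested as titrations against IL-1beta/TNF-alpha-activated HepG2 lysate JNK3 with biotin-GST-cJun substrate and 10 uM ATP at room temperature. Loss of anti-phospho-cJun AlphaScreen signal indicates inhibition.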

[7] = target: 3',5'-cyclic-AMP phosphodiesterase 4B (Homo sapiens) (UniProt Q07343); test: qHTS Assay for Inhibitors of PDE-IV (AID 607; active = well fitted activation curve with a large enough effect in the main read-out, with a control signal flat, not every such curve was filed as active; also: % of control where 0% means no effect); settings: HEK293 ACTOne CNG channel cells, membrane potential fluorescence; series mostly up to 22.9 µM
Sequence of 3',5'-cyclic-AMP phosphodiesterase 4B (Homo sapiens) (Q07343 whole entry, looked up): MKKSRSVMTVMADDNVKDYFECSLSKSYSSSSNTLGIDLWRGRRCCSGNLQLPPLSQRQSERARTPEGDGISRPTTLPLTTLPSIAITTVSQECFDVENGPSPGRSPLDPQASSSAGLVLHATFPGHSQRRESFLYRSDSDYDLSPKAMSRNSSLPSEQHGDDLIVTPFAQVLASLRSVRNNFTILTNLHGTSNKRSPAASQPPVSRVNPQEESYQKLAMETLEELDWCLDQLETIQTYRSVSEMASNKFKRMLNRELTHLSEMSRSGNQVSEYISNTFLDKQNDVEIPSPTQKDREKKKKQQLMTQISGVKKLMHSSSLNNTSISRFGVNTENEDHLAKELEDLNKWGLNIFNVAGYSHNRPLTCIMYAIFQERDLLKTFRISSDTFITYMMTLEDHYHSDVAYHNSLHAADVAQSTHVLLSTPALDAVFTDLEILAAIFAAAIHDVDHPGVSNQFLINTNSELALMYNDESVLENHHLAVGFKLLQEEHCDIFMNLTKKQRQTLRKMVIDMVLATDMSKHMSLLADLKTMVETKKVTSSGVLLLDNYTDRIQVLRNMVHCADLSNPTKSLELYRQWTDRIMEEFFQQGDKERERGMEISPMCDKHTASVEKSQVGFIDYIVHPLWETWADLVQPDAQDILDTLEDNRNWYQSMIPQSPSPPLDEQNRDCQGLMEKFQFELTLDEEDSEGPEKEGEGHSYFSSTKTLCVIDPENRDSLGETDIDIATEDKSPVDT
In short: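 Live HEK293 cells with a modified cyclic nucleotide-gated (CNG) channel report intracellular cAMP via membrane-potential dye fluorescence (ex 535/em 590 nm). Endogenous PDE-IV was targeted. Compounds were tested at up to 22.9 uM final; RO 20-1724 100 uM served as control.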

[8] = NFAT Signaling Pathway (AID 444); settings: Jurkat NFAT-bla M1, carbachol, beta-lactamase ratio, 5 h; at 7.69 µM (top of the series) unless noted;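 also: carbachol stimulus at about its EC50 of 1 µM final; % is scaled to controls: 0 for no effect and ±100 for the full control effect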
In short: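 Jurkat cells with NFAT-driven β-lactamase reporter and co-expressed M1 receptor, stimulated with carbachol (final 1 uM, ~EC50), compound titration, 5 h at 37 °C. CCF4 loaded 1 h at RT; 460/530 nm ratio gave %activity and AC50.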

[9] = target: Cytochrome P450 2D6 (Homo sapiens) (UniProt P10635); test: qHTS Assay for Inhibitors and Substrates of Cytochrome P450 2D6 (AID 891; active = well fitted curve in the direction sought with a large enough effect; an effect the other way counts as inactive or inconclusive;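 also: luciferin methyl ether substrate demethylated by CYP2D6 with NADPH regeneration; % is scaled to controls: 0 for no effect and ±100 for the full control effect; nearly all actives have a fitted effect of over 60% in size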); settings: recombinant CYP2D6, luciferin-ME EGE luminescence; series mostly up to 11.4 µM
Sequence of Cytochrome P450 2D6 (Homo sapiens) (P10635 whole entry, looked up): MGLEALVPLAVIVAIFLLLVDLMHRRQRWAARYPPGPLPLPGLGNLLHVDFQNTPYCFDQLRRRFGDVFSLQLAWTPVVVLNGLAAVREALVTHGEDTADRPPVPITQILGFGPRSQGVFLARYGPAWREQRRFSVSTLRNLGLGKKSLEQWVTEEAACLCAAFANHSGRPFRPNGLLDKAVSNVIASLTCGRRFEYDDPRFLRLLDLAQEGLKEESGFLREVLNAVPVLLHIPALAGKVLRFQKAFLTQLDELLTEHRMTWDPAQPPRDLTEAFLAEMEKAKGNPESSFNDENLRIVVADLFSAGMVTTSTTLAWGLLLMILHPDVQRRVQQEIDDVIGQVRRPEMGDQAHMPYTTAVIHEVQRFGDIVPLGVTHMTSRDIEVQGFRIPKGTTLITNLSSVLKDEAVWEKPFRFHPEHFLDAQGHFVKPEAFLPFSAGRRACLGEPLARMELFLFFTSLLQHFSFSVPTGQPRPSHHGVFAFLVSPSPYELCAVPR
In short: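 Human CYP2D6 (5 nM) with 30 uM Luciferin-ME EGE (at Km) in 100 mM KPO4, compound preincubated 10 min, then NADPH regeneration system for 60 min at room temperature. Luciferin read by luminescence; normalized to 1.43 uM quinidine.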

[10] = target: Cytochrome P450 2C9 (Homo sapiens) (UniProt P11712); test: qHTS Assay for Inhibitors and Substrates of Cytochrome P450 2C9 (AID 883; active = well fitted curve in the direction sought with a large enough effect; an effect the other way counts as inactive or inconclusive; also: nearly all actives have a fitted effect of over 60% in size; also: potency is read from the fitted curve at half-maximal effect); settings: recombinant CYP2C9, luciferin-H luminescence, 60 min; series mostly up to 11.4 µM
Sequence of Cytochrome P450 2C9 (Homo sapiens) (P11712 whole entry, looked up): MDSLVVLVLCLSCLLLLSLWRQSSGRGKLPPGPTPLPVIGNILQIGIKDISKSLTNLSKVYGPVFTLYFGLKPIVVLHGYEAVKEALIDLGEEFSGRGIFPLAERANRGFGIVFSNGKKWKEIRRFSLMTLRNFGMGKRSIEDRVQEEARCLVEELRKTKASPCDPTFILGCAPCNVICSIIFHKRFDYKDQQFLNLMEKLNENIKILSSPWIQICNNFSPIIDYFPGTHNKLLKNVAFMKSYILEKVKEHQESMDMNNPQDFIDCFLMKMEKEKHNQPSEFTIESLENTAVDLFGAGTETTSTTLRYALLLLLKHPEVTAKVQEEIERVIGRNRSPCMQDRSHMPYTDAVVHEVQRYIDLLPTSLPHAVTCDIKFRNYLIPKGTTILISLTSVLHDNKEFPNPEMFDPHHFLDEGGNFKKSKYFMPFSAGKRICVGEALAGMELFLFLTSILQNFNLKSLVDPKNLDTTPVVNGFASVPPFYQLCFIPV
In short: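 Signal: luciferase luminescence reporting luciferin produced by CYP2C9. Conditions: 10nM enzyme, Luciferin-H 100uM at KM, 25mM KPO4, 37C, 60 min NADPH-driven reaction. Reference: 57uM sulphaphenazole as 100% inhibition.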

[11] = target: Cytochrome P450 3A4 (Homo sapiens) (UniProt P08684); test: qHTS Assay for Inhibitors and Substrates of Cytochrome P450 3A4 (AID 884; active = well fitted curve in the direction sought with a large enough effect; an effect the other way counts as inactive or inconclusive; also: % is scaled to controls: 0 for no effect and ±100 for the full control effect; nearly all actives have a fitted effect of over 50% in size); settings: recombinant CYP3A4, Luciferin-PPXE luminescence; series mostly up to 57.1 µM
Sequence of Cytochrome P450 3A4 (Homo sapiens) (P08684 whole entry, looked up): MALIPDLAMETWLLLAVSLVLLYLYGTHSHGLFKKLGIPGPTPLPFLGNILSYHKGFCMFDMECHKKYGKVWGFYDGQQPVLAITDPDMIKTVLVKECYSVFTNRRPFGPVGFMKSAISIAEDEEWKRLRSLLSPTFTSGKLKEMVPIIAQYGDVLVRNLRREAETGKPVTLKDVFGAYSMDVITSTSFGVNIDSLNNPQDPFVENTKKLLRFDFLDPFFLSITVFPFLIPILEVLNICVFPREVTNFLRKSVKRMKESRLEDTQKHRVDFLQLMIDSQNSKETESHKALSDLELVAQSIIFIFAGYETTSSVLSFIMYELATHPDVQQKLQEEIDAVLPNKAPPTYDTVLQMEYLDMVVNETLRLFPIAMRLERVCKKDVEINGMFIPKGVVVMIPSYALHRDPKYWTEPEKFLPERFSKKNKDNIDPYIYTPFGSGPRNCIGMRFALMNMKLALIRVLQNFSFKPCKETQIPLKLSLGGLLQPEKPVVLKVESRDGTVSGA
In short: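 20 nM human CYP3A4 with 25 uM Luciferin-PPXE (at KM) in 200 mM KPO4, preincubated 10 min with compound; NADPH regeneration started a 60 min RT reaction. Luciferin detected by luminescence, normalized to 57 uM ketoconazole as full inhibition.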

[12] = target: Cytochrome P450 2C19 (Homo sapiens) (UniProt P33261); test: qHTS Assay for Inhibitors and Substrates of Cytochrome P450 2C19 (AID 899; active = well fitted curve in the direction sought with a large enough effect; an effect the other way counts as inactive or inconclusive; also: % is scaled to controls: 0 for no effect and ±100 for the full control effect; nearly all actives have a fitted effect of over 60% in size); settings: recombinant CYP2C19, luciferin-H EGE luminescence; series mostly up to 11.4 µM
Sequence of Cytochrome P450 2C19 (Homo sapiens) (P33261 whole entry, looked up): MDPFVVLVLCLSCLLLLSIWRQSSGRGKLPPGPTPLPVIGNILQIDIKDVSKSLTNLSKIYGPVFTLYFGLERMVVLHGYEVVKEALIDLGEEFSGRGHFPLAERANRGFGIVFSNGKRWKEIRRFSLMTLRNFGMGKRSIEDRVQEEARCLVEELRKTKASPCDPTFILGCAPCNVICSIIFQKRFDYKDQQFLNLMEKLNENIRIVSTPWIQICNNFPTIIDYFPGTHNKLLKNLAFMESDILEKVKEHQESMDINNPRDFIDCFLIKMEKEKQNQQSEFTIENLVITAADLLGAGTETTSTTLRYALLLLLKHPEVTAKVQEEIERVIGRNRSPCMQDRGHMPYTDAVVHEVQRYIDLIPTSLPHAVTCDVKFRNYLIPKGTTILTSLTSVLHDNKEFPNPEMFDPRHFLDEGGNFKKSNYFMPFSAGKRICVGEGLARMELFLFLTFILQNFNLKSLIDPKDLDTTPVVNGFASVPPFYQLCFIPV
In short: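 Signal comes from luciferase acting on luciferin released by CYP2C19-mediated hydroxylation of Luciferin-H EGE, 10uM (KM). Assay mix: 5nM enzyme, 50mM KPO4; 60 min at 37C with NADPH regeneration. Data normalized against 57uM ketoconazole.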

[13] = target: Ubiquitin carboxyl-terminal hydrolase 1 (Homo sapiens) (UniProt O94782); test: Inhibitors of USP1/UAF1: Pilot qHTS (AID 504865; active = well fitted curve in the direction sought with a large enough effect; an effect the other way counts as inactive or inconclusive;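 also: rhodamine fluorescence freed from ubiquitin-rhodamine substrate followed over time; top concentration of the series differs between compounds; % is scaled to controls: 0 for no effect and ±100 for the full control effect; nearly all actives have a fitted effect of over 35% in size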); settings: purified USP1/UAF1, Ub-rhodamine cleavage fluorescence; series mostly up to 114 µM
Sequence of Ubiquitin carboxyl-terminal hydrolase 1 (Homo sapiens) (O94782 whole entry, looked up): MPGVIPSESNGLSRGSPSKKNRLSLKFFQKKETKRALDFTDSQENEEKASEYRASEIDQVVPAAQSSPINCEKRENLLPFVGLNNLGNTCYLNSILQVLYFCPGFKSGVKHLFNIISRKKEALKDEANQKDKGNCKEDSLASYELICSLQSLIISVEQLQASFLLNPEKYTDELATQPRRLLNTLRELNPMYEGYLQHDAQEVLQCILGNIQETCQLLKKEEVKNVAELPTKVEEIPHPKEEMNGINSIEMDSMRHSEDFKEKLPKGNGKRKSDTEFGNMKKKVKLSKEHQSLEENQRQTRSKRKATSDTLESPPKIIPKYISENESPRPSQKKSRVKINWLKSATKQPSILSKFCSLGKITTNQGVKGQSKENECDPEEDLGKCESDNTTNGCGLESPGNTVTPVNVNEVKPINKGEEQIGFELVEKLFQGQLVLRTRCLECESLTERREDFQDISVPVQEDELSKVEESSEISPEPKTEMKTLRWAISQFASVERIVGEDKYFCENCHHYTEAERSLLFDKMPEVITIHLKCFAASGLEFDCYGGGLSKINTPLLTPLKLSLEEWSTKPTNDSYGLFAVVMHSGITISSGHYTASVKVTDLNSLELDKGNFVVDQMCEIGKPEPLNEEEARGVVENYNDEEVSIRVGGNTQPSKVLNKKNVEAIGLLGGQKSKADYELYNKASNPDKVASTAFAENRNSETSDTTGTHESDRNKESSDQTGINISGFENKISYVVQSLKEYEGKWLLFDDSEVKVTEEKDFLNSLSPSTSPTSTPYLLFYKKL
In short: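 1nM USP1/UAF1 + cpd, 15 min RT; start w/ Ub-Rho 150nM final; kinetic FL 480/540 nm, 6 reads q60 s. Buffer 50mM HEPES pH 7.8, 0.5mM EDTA, 1mM TCEP, 0.01% Tween-20, 0.1 mg/ml BSA.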

[14] = target: Cytochrome P450 3A4 (Homo sapiens) (UniProt P08684); test: qHTS Assay for Activators of Cytochrome P450 3A4 (AID 885; active = well fitted curve in the direction sought with a large enough effect; an effect the other way counts as inactive or inconclusive; also: nearly all actives have a fitted effect of over 65% in size); settings: recombinant CYP3A4, Luciferin-PPXE luminescence, 60 min; series mostly up to 11.4 µM
In short: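 Quantitative HTS format: compounds preincubated with 20nM human CYP3A4 and Luciferin-PPXE substrate at KM, reaction started by NADPH regeneration, stopped after 60 min, luciferase luminescence read 20 min later.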

Row | Compound | Potency [1] [µM] | activity change, negative = inhibition [2] | activity, negative = inhibition [3] [%] | Potency [4] [µM] | Potency [5] [µM] | Potency [6] | Potency [7] | activity change, negative = inhibition [8] | Potency [9] | Potency [10] | activity change, negative = inhibition [11] | Potency [12] | Potency [13] | Potency [14]
1 | O=c1cnc2cnc(N3CCNCC3)nc2n1CCc1ccccc1 | > 11.4 | -5.27% | -12.8 | > 9.22 | > 46 | inactive | inactive |  |  |  |  |  |  | 
2 | CCN(CC)COC(=S)S | > 11.4 | 7.48% |  | > 46 | > 9.22 | inactive | inactive | -12.2% |  |  |  |  |  | 
3 | COc1ccc2c(c1)[n+]([O-])c(/C(C)=N/NC(N)=S)c(C)[n+]2[O-] | > 11.4 | -7.76% |  | > 46 | > 9.22 | inactive | inactive | 5.82% |  |  |  |  |  | 
4 | CC(C)[C@](N)(C(=O)O)c1ccccc1 | > 11.4 | -9.87% |  | > 46 | > 9.22 | inactive | inactive | 5.98% | inactive |  |  |  |  | 
5 | O=C(O)c1ccc(N[C@H](c2ccccc2)c2ccc3cccnc3c2O)cc1 | > 11.4 | -0.822% | -17 | > 46 | > 9.22 | inactive | inactive |  |  |  |  |  |  | 
6 | CC(C)(CN)SCc1ccccc1 | > 11.4 | 5.51% |  | > 46 | > 9.22 | inactive | inactive | -0.0753% |  |  |  |  |  | 
7 | Cc1cc(C)nc(NC(=O)COc2ccc(Cl)cc2)c1 | > 11.4 | 7.73% |  | > 46 | > 9.22 | inactive | inactive | -19.2% |  |  |  |  |  | 
8 | Oc1cc(O)c2c(c1)O[C@H](c1ccc(O)c(O)c1)[C@@H](O)[C@@H]2c1c(O)cc(O)c2c1O[C@@H](c1ccc(O)c(O)c1)[C@H](O)C2 | > 11.4 | 16.5% | -2.56 | > 46 | > 9.22 | inactive | inactive |  |  |  |  |  |  | 
9 | COc1nc(Cl)nc(Cl)c1Cl (tested in a mixture with another compound) | > 11.4 | 2.89% |  | > 46 | > 9.22 | inactive | inactive | 3.88% |  |  |  |  |  | 
10 | C(=N/Nc1ccccn1)/c1cccnc1 | > 11.4 | 3.9% |  | > 46 | > 9.22 | inactive | inactive | 5.25% |  |  |  |  |  | 
11 | C[C@@]1(CO)[C@H](O)CC[C@]2(C)[C@@H]1CC[C@H]1C[C@H]3C[C@]12CC[C@]3(O)COC(=O)CN | > 11.4 | 5.13% |  | > 46 | > 9.22 | inactive | inactive | 23.5% |  |  |  |  |  | 
12 | O=C(O)CSCC(=O)c1ccccc1 | > 11.4 | 3.6% |  | > 46 | > 9.22 | inactive | inactive | 11.1% | inactive | inactive | -4.13% [at 11.4 µM] | inactive |  | 
13 | CNc1ncnc(Sc2nc(N)nc3nc[nH]c23)c1[N+](=O)[O-] | > 11.4 | -9.31% | 21.1 | > 46 | > 9.22 | inactive | inactive |  |  |  |  |  |  | 
14 | COc1ccccc1-c1nc(NCCc2cnc[nH]2)c2ccccc2n1 | > 11.4 | 17.1% | 22.8 | > 46 | > 46 | inactive | inactive |  |  |  |  |  | inactive | 
15 | Cc1cc(OCC(=O)O)c(Cl)cc1Cl | > 11.4 | 2.52% |  | > 46 | > 9.22 | inactive | inactive | 2.25% |  |  |  |  |  | 
16 | O=[N+]([O-])c1ccc2c(N=Nc3ccc4ccccc4c3O)c(O)cc(S(=O)(=O)O)c2c1 | > 11.4 | -18.5% |  | > 46 | > 9.22 |  | inactive | -9.87% |  | 3.16 µM (active) |  |  |  | inactive
17 | C[C@H](CCC(=O)O)[C@H]1CC[C@@H]2[C@@H]3CC[C@H]4C[C@@H](O)CC[C@@]4(C)[C@@H]3C[C@H](O)[C@@]21C | > 11.4 | 4.11% | 2.1 | > 46 | > 9.22 | inactive | inactive |  |  |  |  |  |  | 
18 | COc1ccc(-c2nc3cnc(N4CCNCC4)nc3n(Cc3cccc(OC)c3)c2=O)cc1 | > 11.4 | 109% [activator] (active) |  | > 9.22 | > 46 |  | inactive | 101% [activator] (active) |  |  |  |  |  | inactive
19 | Cn1cnc([N+](=O)[O-])c1Sc1nnc(-c2cccnc2)n1C | > 11.4 | 19.7% | 4.54 | > 46 | > 9.22 | inactive | inactive |  |  |  |  |  |  | 
